Measurements: PubChem BioAssay (NCI)
This is part of a sample that, as a whole, favours compounds with a hit. Of some 79,000 tested, about 15% had one in any assay. A number with no mark means an inactive call. The source made the active and inactive calls. No stated cut-off is given here; in the data, active means growth inhibition above about 70%; inactive means the rest.

How the values were obtained:
[1] = NCI Yeast Anticancer Drug Screen. Data for the rad50 strain (AID 155);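 further: 0% = growth of vehicle-only cultures of the same strain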; conditions: S. cerevisiae rad50 strain growth inhibition; at 50.0 µM; hits give high values
Method in brief: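 Readout: growth inhibition relative to vehicle-treated cultures. Compound exposure was carried out in a genetically defined yeast strain deficient in DNA damage repair.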

[2] = NCI Yeast Anticancer Drug Screen. Data for the mec2-1 strain (AID 157); conditions: S. cerevisiae mec2-1 strain, at 50.0 µM, hits give high values
Method in brief: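 Compounds were applied to mec2-1 yeast cells. Their growth was then compared with that of vehicle-treated cultures to give growth inhibition.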

[3] = NCI Yeast Anticancer Drug Screen. Data for the sgs1 mgt1 strain (AID 161);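 further: 0% = growth of cultures given vehicle only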; conditions: S. cerevisiae sgs1 mgt1 strain, at 50.0 µM, hits give high values
Method in brief: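 This yeast growth screen uses a strain with defined DNA-repair lesions; compound-treated growth is compared with vehicle-treated growth.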

[4] = NCI Yeast Anticancer Drug Screen. Data for the cln2 rad14 strain (AID 165);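 further: 0% = growth equal to vehicle treated cultures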; conditions: S. cerevisiae cln2 rad14 strain, at 50.0 µM, hits give high values
Method in brief: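 Strain: cln2 rad14 yeast, altered in cell cycle control and DNA damage repair. Read-out: growth inhibition vs vehicle.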

[5] = NCI Yeast Anticancer Drug Screen. Data for the bub3 strain (AID 167); conditions: S. cerevisiae bub3 mutant strain, at 50.0 µM, hits give high values
Method in brief: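 Readout: yeast growth inhibition, expressed relative to vehicle-only wells. The test organism is a mutant strain from a panel with lesions in DNA repair or checkpoint genes.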

[6] = NCI Yeast Anticancer Drug Screen. Data for the mlh1 rad18 strain (AID 175); conditions: S. cerevisiae mlh1 rad18 strain growth inhibition; at 50.0 µM; hits give high values
Method in brief: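 A repair-deficient yeast strain is exposed to test compound, and growth is scored relative to vehicle-treated controls.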

SMILES	growth inhibition [1]	growth inhibition [2]	growth inhibition [3]	growth inhibition [4]	growth inhibition [5]	growth inhibition [6]
CC(C)C(=O)Nc1ccccc1	2.9%	-11.9%	2.7%	-25.6%	-13.6%	15.6%
COc1ccc2c(c1)nc1n2C(N)=Nc2ccccc2S1	44.5%	23.8%	36.2%	19.9%	58%	36.5%
O=C1CCC23CC(C=CC=C12)n1c(=O)n(-c2ccccc2)c(=O)n13 (stereo not given)	13.2%	-1.55%	4.1%	21.1%	-14.7%	16.7%
COc1ccc(NC(=O)Nc2cc(C(F)(F)F)ccc2Cl)cc1	14.6%	16.6%	5.9%	-26.1%	2.5%	-9.65%
Fc1ccc(/C=C/c2ccc(/C=C/c3ccc(F)cc3)nn2)cc1	18.4%	-4.2%	7.8%	-13.1%	5.15%	-1.5%
CCCCOc1cc2c(cc1C(C)c1ccccc1)OCO2 (stereo not given)	-0.35%	-3.95%	-4.05%	2.8%	15.8%	14.8%
C1CSCC2(COC2)CSCCSCC2(COC2)CS1	-23.1%	-13.4%	-18.9%	-3.05%	-7.35%	-18.6%
CCOC(=O)c1sc(N)nc1O	-5.5%	-0.3%	-3.75%	5.85%	6.25%	-8.8%
COC(=O)C(=O)C(C#N)c1c(Cl)cccc1Cl (stereo not given)	-5.6%	39.1%	0.05%	8.9%	1.65%	34.1%
CO/C=C(/C#N)S(=O)(=O)/C(C#N)=C/OC	32.5%	37.3%	34%	4.65%	24.9%	15.9%
C/C=C/C(=O)OCCC(C)OC(=O)/C=C/C (stereo not given)	26.1%	-30.4%	19.4%	17.4%	15.9%	5.25%
O=C(O)c1c[nH]c2c([N+](=O)[O-])cccc2c1=O	40.4%	16.5%	30.7%	8.5%	13.6%	28.4%
CC(=O)OCC1OC(n2cc(F)c(=O)[nH]c2=O)C(OC(C)=O)C1OC(C)=O (stereo not given)	28.9%	3.2%	-13.1%	43.2%	-16.4%	-26.4%
Nc1cccc2c1C(=O)c1c(N)cccc1C2=O	99.3% (active)	99.4% (active)	94.7% (active)	98.7% (active)	99.2% (active)	99.1% (active)
CCc1nnc(N)o1	-14.8%	1.9%	0.95%	-2.5%	-13.7%	-14.2%
O=C(c1ccccc1)C(c1ccccc1)S(=O)(=O)N1CCCC1 (stereo not given)	-4.65%	5.65%	21.6%	-1.4%	12.7%	26.9%
CC(C)CNC(=O)Nc1ccccc1C(F)(F)F	-6.5%	-8.4%	-23.6%	-4.55%	7.7%	-14.4%
CC(=O)CC(C)(C)S(=O)(=O)Cc1ccccc1	-3.4%	11.2%	6.9%	-5.85%	19.4%	6.3%
N=C(N)n1ncc(Cl)c(Cl)c1=O	30.8%	36.2%	33.9%	30.4%	38.9%	41.5%
Cc1cccnc1Br	-25.2%	-9.85%	-5.05%	-29.6%	-5.65%	-26.1%
